Measurements as given in PubChem BioAssay (EPA / NIEHS).
Active and inactive are the calls of the source. Rule for the calls: active = hit-call score of the fitted dose curve at least 0.9, where 1 is the maximum; inactive = score below 0.9.

Experiments:
[1] = read-out: Interleukin-8 (IL8), CXCL8 (gene 3576); test: BSK_KF3CT_IL8: BioMAP Diversity Plus: KF3CT Assay for Interleukin-8 (IL8) Biomarker Activity (AID 2284254); conditions: primary human keratinocytes with fibroblasts
Summary of the method: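 ELISA detection of IL-8 from a human skin co-culture, keratinocytes with foreskin fibroblasts, at 24 h following chemical exposure, with gain of signal scored against DMSO controls.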

[2] = read-out: Macrophage Inflammatory Protein-1 Alpha (MIP1a), CCL3 (gene 6348); test: BSK_IMphg_MIP1a: BioMAP Diversity Plus: IMphg Assay for Macrophage Inflammatory Protein-1 Alpha (MIP1a) Biomarker Activity (AID 2284255); conditions: primary human endothelial cells with macrophages
Summary of the method: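 MIP-1a protein levels were quantified by ELISA after 24 h treatment of human endothelial cell–macrophage co-cultures, compared with DMSO. Parallel cultures were fixed with TCA and stained with 0.1% SRB to gauge overt cytotoxicity.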

[3] = read-out: Plasminogen activator inhibitor-1 (PAI1), SERPINE1 (gene 5054); test: BSK_MyoF_PAI1: BioMAP Diversity Plus: MyoF Assay for Plasminogen activator inhibitor-1 (PAI1) Biomarker Activity (AID 2284256); conditions: primary human lung fibroblasts
Summary of the method: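 Activity reflects increased PAI-1, determined by ELISA and compared with DMSO, in human lung fibroblasts treated for 24 h.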

[4] = read-out: CD69, CD69 (gene 969); test: BSK_IMphg_CD69: BioMAP Diversity Plus: IMphg Assay for CD69 Biomarker Activity (AID 2284257); conditions: primary human endothelial cells with macrophages
Summary of the method: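 Readout is ELISA for CD69 in primary human venular endothelial cell/macrophage co-culture, taken at 24 h post-dosing. SRB staining of parallel cultures gauged overt cytotoxicity; signal increase versus DMSO defined activity.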

[5] = read-out: Eotaxin 3, CCL26 (gene 10344); test: BSK_BF4T_Eotaxin3: BioMAP Diversity Plus: BF4T Assay for Eotaxin 3 Biomarker Activity (AID 2284258); conditions: primary human bronchial epithelial cells with fibroblasts
Summary of the method: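 ELISA measurement of Eotaxin-3 after 24 h chemical exposure in a bronchial epithelial/dermal fibroblast co-culture, with DMSO as baseline. Parallel SRB staining (0.1% SRB after 10% TCA fixation, 560 nm) flagged overt cytotoxicity.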

[6] = read-out: Monocyte Chemoattractant Protein-1 (MCP1), CCL2 (gene 6347); test: BSK_BF4T_MCP1: BioMAP Diversity Plus: BF4T Assay for Monocyte Chemoattractant Protein-1 (MCP1) Biomarker Activity (AID 2284259); conditions: primary human bronchial epithelial cells with fibroblasts
Summary of the method: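 MCP-1 ELISA readout taken 24 h after dosing in the BF4T system (bronchial epithelial cells plus dermal fibroblasts). Parallel SRB total-protein staining flagged cytotoxicity; DMSO served as baseline, positive fitting direction.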

[7] = read-out: Interleukin-8 (IL8), CXCL8 (gene 3576); test: BSK_MyoF_IL8: BioMAP Diversity Plus: MyoF Assay for Interleukin-8 (IL8) Biomarker Activity (AID 2284261); conditions: primary human lung fibroblasts
Summary of the method: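 In this multiplexed primary-cell system, fibroblasts from human lung are treated with chemicals, and IL-8 is detected by ELISA at 24 h, with DMSO serving as the negative reference.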

[8] = read-out: CD90, THY1 (gene 7070); test: BSK_BF4T_CD90: BioMAP Diversity Plus: BF4T Assay for CD90 Biomarker Activity (AID 2284262); conditions: primary human bronchial epithelial cells with fibroblasts
Summary of the method: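 CD90 levels by ELISA after 24 h treatment of human bronchial epithelial cell/dermal fibroblast cultures, analysed versus DMSO. Overt cytotoxicity checked in parallel cultures by sulforhodamine B staining.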

[9] = read-out: Interleukin-8 (IL8), CXCL8 (gene 3576); test: BSK_BF4T_IL8: BioMAP Diversity Plus: BF4T Assay for Interleukin-8 (IL8) Biomarker Activity (AID 2284263); conditions: primary human bronchial epithelial cells with fibroblasts
Summary of the method: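 Human bronchial epithelial cells with dermal fibroblasts co-culture; IL-8 measured by ELISA 24 hours after dosing, fitted vs DMSO. Cytotoxicity tracked in parallel cultures by SRB total-protein staining.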

[10] = read-out: Interleukin-1 alpha (IL1a), IL1A (gene 3552); test: BSK_BF4T_IL1a: BioMAP Diversity Plus: BF4T Assay for Interleukin-1 alpha (IL1a) Biomarker Activity (AID 2284264); conditions: primary human bronchial epithelial cells with fibroblasts
Summary of the method: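 ELISA read-out of IL-1α from bronchial epithelial cell/dermal fibroblast co-cultures 24 h after compound addition. Increases scored against DMSO negative control. Cytotoxicity monitored by sulforhodamine B staining of parallel cultures.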

[11] = read-out: Decorin, DCN (gene 1634); test: BSK_MyoF_Decorin: BioMAP Diversity Plus: MyoF Assay for Decorin Biomarker Activity (AID 2284265); conditions: primary human lung fibroblasts
Summary of the method: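 Lung fibroblast cultures, 24 h chemical exposure. Decorin by ELISA, positive fitting direction, DMSO baseline.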

[12] = read-out: KRT18 (gene 3875); test: BSK_BF4T_Keratin818: BioMAP Diversity Plus: BF4T Assay for Keratin 818 Biomarker Activity (AID 2284266); conditions: primary human bronchial epithelial cells with fibroblasts
Summary of the method: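 Keratin 8/18 levels quantified by ELISA after 24 h chemical treatment of bronchial epithelial cell/dermal fibroblast co-cultures, fitted in positive direction relative to DMSO. Parallel SRB staining tracks overt cytotoxicity.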

[13] = BSK_MyoF_SRB: Viability Assessment in the BioMAP Diversity Plus: MyoF Assay (AID 2284267); conditions: primary human lung fibroblasts;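 note: total protein by SRB absorbance in parallel cultures as cytotoxicity measure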
Summary of the method: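 Lung fibroblast cultures, 24 h post-dose; fix 10% TCA, stain 0.1% SRB, read 560 nm. Signal = total protein as cytotoxicity measure; fitted relative to DMSO negative control.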

[14] = read-out: Matrix Metallopeptidase 1 (MMP1), MMP1 (gene 4312); test: BSK_MyoF_MMP1: BioMAP Diversity Plus: MyoF Assay for Matrix Metallopeptidase 1 (MMP1) Biomarker Activity (AID 2284268); conditions: primary human lung fibroblasts
Summary of the method: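 MMP1 measured by ELISA 24 h after dosing primary human lung fibroblasts; cytotoxicity checked in parallel cultures by sulforhodamine B total-protein staining read at 560 nm.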

[15] = read-out: TIMP metallopeptidase inhibitor 1 (TIMP1), TIMP1 (gene 7076); test: BSK_MyoF_TIMP1: BioMAP Diversity Plus: MyoF Assay for TIMP metallopeptidase inhibitor 1 (TIMP1) Biomarker Activity (AID 2284269); conditions: primary human lung fibroblasts
Summary of the method: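 Primary human lung fibroblasts, MyoF multiplex system; chemical exposure 24 h; TIMP-1 by ELISA; positive fitting direction vs DMSO control.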

[16] = read-out: Matrix Metallopeptidase 1 (MMP1), MMP1 (gene 4312); test: BSK_BF4T_MMP1: BioMAP Diversity Plus: BF4T Assay for Matrix Metallopeptidase 1 (MMP1) Biomarker Activity (AID 2284270); conditions: primary human bronchial epithelial cells with fibroblasts
Summary of the method: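 MMP-1 quantified by ELISA in primary human bronchial epithelial/dermal fibroblast co-cultures, 24 hours post-dosing, with DMSO as baseline; parallel sulforhodamine B staining (560 nm) tracks overt cytotoxicity.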

[17] = read-out: Tissue plasminogen activator (tPA), PLAT (gene 5327); test: BSK_BF4T_tPA: BioMAP Diversity Plus: BF4T Assay for Tissue plasminogen activator (tPA) Biomarker Activity (AID 2284272); conditions: primary human bronchial epithelial cells with fibroblasts
Summary of the method: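 tPA level quantified by ELISA at 24 h post-treatment in bronchial epithelial/dermal fibroblast co-cultures, gain of signal scored against DMSO baseline. Parallel cultures stained with 0.1% SRB (560 nm) to flag overt cytotoxicity.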

[18] = read-out: Plasminogen Activator Inhibitor-1 (PAI1), SERPINE1 (gene 5054); test: BSK_BF4T_PAI1: BioMAP Diversity Plus: BF4T Assay for Plasminogen Activator Inhibitor-1 (PAI1) Biomarker Activity (AID 2284273); conditions: primary human bronchial epithelial cells with fibroblasts
Summary of the method: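 PAI-1 levels quantified by ELISA 24 h post-dosing in bronchial epithelial cell plus dermal fibroblast cultures. Signal gain referenced to DMSO baseline. Sulforhodamine B total-protein staining of parallel wells checked cytotoxicity.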

Measured: outcome

C=C(C)C(=O)OCCC(F)(F)C(F)(F)C(F)(F)C(F)(F)C(F)(C(F)(F)F)C(F)(F)F
not listed: [18]
inactive: all other assays above

CCCCCCCOC(=O)c1ccccc1C(=O)OCCCCCCC
inactive: [3] | [7] | [11] | [13] | [14] | [15]

O=C(O)C(F)(F)C(F)(F)C(F)(F)F
inactive: all assays above

CCCCCCC(C)OC(=O)CCCCC(=O)OC(C)CCCCCC (centres undefined)
inactive: [3] | [7] | [11] | [13] | [14] | [15]

O=P(O)(O)OCCC(F)(F)C(F)(F)C(F)(F)C(F)(F)C(F)(F)C(F)(F)F
not listed: [18]
inactive: all other assays above
